Records with an inconclusive call do not appear. Where a call stands in place of a potency, no number is given. Calls of active or inactive are those of the source. Calls follow the shape of the dose curve; as a rule, active = well fitted activation curve with a large enough effect; inconclusive = small, poorly fitted or top-dose-only effect; inactive = no such curve, though single readings can be large or run the other way.
Potency is read from the fitted curve at half-maximal effect.

For the assay, the target named is Relaxin receptor 1 (Homo sapiens) (UniProt Q9HBX9). Kind of assay: qHTS Assay for Agonists of the Relaxin Receptor RXFP1: RXFP1 Hit Validation. Also: nearly all actives have a fitted effect of over 65% in size.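 As to activation: cAMP rise lowers the TR-FRET signal in lysed cells with PDE4 inhibitor present.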 The conditions noted are these: HEK293T-RXFP1 cAMP TR-FRET, 30 min; series mostly up to 115 µM.
Sequence of Relaxin receptor 1 (Homo sapiens) (Q9HBX9 whole entry, looked up): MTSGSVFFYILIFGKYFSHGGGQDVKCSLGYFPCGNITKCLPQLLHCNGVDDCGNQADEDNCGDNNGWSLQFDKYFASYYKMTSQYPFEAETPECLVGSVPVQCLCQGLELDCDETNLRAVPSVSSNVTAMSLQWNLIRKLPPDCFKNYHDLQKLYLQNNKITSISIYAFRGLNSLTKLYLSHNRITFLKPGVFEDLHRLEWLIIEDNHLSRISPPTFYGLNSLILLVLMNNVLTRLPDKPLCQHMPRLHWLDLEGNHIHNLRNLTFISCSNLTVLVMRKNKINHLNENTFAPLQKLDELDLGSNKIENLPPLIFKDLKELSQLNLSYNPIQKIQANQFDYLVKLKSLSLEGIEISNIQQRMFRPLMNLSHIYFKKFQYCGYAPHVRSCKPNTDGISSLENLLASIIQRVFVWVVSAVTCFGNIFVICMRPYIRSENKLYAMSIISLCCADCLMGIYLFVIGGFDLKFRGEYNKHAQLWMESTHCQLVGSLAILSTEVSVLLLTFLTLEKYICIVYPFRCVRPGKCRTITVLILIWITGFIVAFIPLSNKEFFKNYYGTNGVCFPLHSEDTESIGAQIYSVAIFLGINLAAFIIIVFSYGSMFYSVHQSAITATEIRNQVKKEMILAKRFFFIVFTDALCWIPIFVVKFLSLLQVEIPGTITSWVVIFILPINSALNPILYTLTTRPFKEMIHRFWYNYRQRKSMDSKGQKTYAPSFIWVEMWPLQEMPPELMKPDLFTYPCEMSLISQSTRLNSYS
On to `COc1cccc(C(=O)CSc2nnc(-c3cc(OC)cc(OC)c3)o2)c1`, for which the Potency was 13.8 µM (active).

Turning to `Cc1cccc(NC(=O)c2ccccc2NC(=O)C2CCCCC2)c1C`, the Potency result is “inactive”.

As for `Cc1cccn2c(=O)c3cc(C(=O)NCCN4CCOCC4)c(=N)n(CCCN4CCOCC4)c3nc12`, the Potency entry was “inactive”.

Regarding `CCOP1(=O)OCC2OC(n3cnc4c(N)ncnc43)C(O)C2O1` (stereo unspecified), the Potency was 6.91 µM (active).

For the molecule `CN1CCN(C(=O)CCc2nnc3ccc(N4CCC5(CC4)OCCO5)nn23)CC1`, the Potency result is “inactive”.

Turning to `CC1(C)Cc2nc3sc4c(SCC(=O)NC(c5ccccc5)c5ccccc5)ncnc4c3cc2CO1`, the Potency is 4.88 µM (active).

Turning to `CCn1c(=O)c2sccc2n2c(CCCC(=O)NCc3cccnc3)nnc12`, the Potency entry is “inactive”.

With `O=C(Nc1ccccc1C(=O)Nc1ccccc1C(=O)NCc1ccco1)c1ccco1`, the Potency is 21.9 µM (active).

As to `COc1ccc(Cl)cc1-c1n[nH]c(=S)o1`, the Potency was 6.15 µM (active).

For `O=C(Nc1ccccc1C(=O)NCCN1CCOCC1)c1ccco1`, the Potency result is “inactive”.

Consider `Cc1ccc2[nH]c3c(=S)nc[nH]c3c2c1`, for which the Potency is 3.88 µM (active).

For `CCNc1nc(NCC)nc(N(C)/N=C/c2ccco2)n1`, the Potency entry was “inactive”.

For the molecule `Nc1nnc(CC(=O)N/N=C/c2ccc(-c3ccc(Cl)cc3Cl)o2)s1`, the Potency result was “inactive”.

For the molecule `CCC1(C)Cc2c(sc3c2c2ncnn2c2nnc(SCC(=O)NCc4ccco4)n32)CO1` (stereo unspecified), the Potency was 12.3 µM (active).

For the molecule `N#Cc1c(N)nc(SCC(=O)C23CC4CC(CC(C4)C2)C3)c(C#N)c1-c1ccc(Cl)cc1`, the Potency is 9.74 µM (active).

Turning to `N#C/C(=C\c1c(N2CCC(C(N)=O)CC2)nc2ccccn2c1=O)C(=O)NC1CCCCC1`, the Potency entry is “inactive”.

`COc1ccc(CN2C(=O)c3cccnc3C2=O)cc1S(=O)(=O)NC1CCCCC1`: the Potency was 38.9 µM (active).

With `COCCNC(=O)C(OC(=O)c1nsc(Cl)c1Cl)C(C)C` (stereo unspecified), the Potency entry is “inactive”.

Regarding `COc1ccc(S(=O)(=O)Nc2ccccn2)c(C)c1C`, the Potency result was “inactive”.

`O=C(Nc1ccccc1C(=O)Nc1ccccc1)c1ccco1`: the Potency entry was “inactive”.

For `Cc1c(CCOC(=O)c2cc([N+](=O)[O-])ccc2Cl)sc[n+]1CCCCS(=O)(=O)[O-]`, the Potency result was “inactive”.

In the case of `CN(C)CCCn1c(SCC(=O)Nc2nc(-c3cccc(Br)c3)cs2)nc2ccccc2c1=O`, the Potency result is “inactive”.

In the case of `O=C(Nc1ccccc1C(=O)N1CCNCC1)c1ccco1`, the Potency entry is “inactive”.

Turning to `CCN(CC)C(=O)c1cc(Cl)ccc1NC(=O)c1ccco1`, the Potency entry was “inactive”.

For `COc1ccc(CNC(=O)CN2C(=O)NC(C)(c3cccc(Br)c3)C2=O)cc1` (stereo unspecified), the Potency result is “inactive”.

Consider `Cc1cccn2c(=O)c3cc(C(=O)NC4CCCC4)c(=N)n(CCCN4CCOCC4)c3nc12`, for which the Potency entry is “inactive”.

With `CC1CCCCN1C(=O)c1ccccc1NC(=O)c1ccco1` (stereo unspecified), the Potency entry was “inactive”.

With `CCOc1ccc2cc(C#N)c(SCC(=O)NC(C)CC)nc2c1` (stereo unspecified), the Potency is 4.88 µM (active).

For `CC(=O)Nc1ccc(NC(=O)CSc2ccc3nnc(-c4ccccn4)n3n2)cc1`, the Potency result was “inactive”.

As for `CCc1nn(CC(=O)NCCCN2CCOCC2)c(=O)c2cc3sccc3n12`, the Potency result is “inactive”.

For `CN(CC(=O)Nc1ccccc1Cl)C(=O)COC(=O)Cc1c(F)cccc1Cl`, the Potency result is “inactive”.

As to `N#CCCSc1ncnc2c1oc1ccccc12`, the Potency is 19.4 µM (active).

As for `Cc1ccc(C(=O)Nc2ccccc2C(=O)NCc2ccco2)cc1`, the Potency entry is “inactive”.

Turning to `CCN(CC)S(=O)(=O)c1cccc(N=Nc2c(O)c3ccccc3oc2=O)c1`, the Potency was 21.9 µM (active).

For `O=C(Nc1ccccc1C(=O)NCCc1ccccc1)c1ccco1`, the Potency result is “inactive”.

For `C=CCOc1c(Cl)cc(CNc2ccc(N(C)C)cc2)cc1OC`, the Potency entry was “inactive”.

The values above are taken from PubChem BioAssay AID489012 (National Center for Advancing Translational Sciences (NCATS), 2010).
